Compound activity deposited in PubChem BioAssay by Center for Chemical Genomics, University of Michigan.
Dicer processing = human Dicer pre-microRNA cleavage inhibition | cat-ELCCA pre-miR-21 Dicer processing, chemiluminescence; hits give high values | z-score at 25 µM | 47,000 compounds, 6% hits | AID 1347074; in the data active = z-score above about 3, passing the limit was not always enough;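 also: plate controls were vehicle for no effect and no enzyme for full effect; higher signal means more uncleaved substrate so more Dicer inhibition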
Target sequence (Q9UPY3 whole entry, looked up): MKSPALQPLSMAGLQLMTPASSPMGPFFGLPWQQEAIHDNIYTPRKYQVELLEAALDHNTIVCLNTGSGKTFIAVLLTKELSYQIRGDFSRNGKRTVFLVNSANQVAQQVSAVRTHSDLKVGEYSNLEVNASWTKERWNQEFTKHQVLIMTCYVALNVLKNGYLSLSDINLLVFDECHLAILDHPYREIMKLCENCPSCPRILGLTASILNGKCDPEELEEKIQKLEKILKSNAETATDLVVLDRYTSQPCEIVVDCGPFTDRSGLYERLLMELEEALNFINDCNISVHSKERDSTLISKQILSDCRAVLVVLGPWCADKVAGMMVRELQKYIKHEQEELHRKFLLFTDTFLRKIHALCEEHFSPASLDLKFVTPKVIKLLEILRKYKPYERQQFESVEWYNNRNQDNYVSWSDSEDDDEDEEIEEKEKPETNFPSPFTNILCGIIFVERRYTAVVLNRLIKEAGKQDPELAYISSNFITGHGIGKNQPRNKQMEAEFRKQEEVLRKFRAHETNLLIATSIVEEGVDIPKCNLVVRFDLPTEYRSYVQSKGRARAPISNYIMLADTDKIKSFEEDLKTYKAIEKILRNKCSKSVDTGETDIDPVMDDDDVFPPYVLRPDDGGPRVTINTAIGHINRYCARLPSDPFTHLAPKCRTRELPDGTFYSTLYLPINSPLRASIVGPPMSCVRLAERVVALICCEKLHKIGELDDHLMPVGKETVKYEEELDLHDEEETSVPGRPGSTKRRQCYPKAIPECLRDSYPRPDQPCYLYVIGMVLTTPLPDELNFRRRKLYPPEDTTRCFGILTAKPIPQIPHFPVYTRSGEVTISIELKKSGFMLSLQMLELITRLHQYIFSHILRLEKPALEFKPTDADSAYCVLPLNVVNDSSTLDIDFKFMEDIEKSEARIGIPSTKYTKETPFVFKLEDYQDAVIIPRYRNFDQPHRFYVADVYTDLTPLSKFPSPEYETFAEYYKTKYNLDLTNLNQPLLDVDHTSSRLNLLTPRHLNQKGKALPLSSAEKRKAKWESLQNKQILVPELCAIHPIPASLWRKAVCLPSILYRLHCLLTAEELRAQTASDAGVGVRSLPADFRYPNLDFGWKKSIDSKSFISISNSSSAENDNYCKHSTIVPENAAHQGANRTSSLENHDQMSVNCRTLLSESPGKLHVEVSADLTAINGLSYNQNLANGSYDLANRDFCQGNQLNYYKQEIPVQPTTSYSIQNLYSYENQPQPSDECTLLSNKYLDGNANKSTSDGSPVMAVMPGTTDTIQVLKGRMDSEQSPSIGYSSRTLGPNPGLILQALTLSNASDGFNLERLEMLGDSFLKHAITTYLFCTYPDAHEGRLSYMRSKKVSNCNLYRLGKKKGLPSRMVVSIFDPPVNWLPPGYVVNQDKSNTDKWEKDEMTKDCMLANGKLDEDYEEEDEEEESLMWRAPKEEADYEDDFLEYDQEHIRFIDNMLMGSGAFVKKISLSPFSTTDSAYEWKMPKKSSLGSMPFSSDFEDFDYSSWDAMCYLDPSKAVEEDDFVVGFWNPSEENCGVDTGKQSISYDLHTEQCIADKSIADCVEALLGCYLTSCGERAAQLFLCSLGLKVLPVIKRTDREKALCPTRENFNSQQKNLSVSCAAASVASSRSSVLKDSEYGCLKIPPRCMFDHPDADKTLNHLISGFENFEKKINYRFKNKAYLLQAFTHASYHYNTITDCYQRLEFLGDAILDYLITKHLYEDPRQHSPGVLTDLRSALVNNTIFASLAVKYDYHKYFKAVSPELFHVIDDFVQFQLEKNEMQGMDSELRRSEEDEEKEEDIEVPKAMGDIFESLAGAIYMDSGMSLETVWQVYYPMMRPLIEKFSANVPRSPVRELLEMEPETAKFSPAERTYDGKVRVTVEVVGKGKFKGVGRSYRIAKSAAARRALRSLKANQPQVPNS
An asterisk follows results filed as active. Only a selection was taken, and hits are over-represented in it overall.

Screening Cc1nc(-c2ccc(S(=O)(=O)N3CCC(n4cccc4)CC3)s2)cs1 returned Dicer processing 1.9.
`Cn1nc(-c2ccc(-c3ccn(C(=O)c4cccc(C(F)(F)F)c4)n3)s2)cc1C(F)(F)F` gave Dicer processing -1.6.
For OCCN1CCN(c2ncnc3sc4c(c23)CCCC4)CC1 the results were Dicer processing 4.5*.
`COc1ccc(C2/C(=C(/O)c3ccc(C)cc3)C(=O)C(=O)N2CC(C)O)c(OC)c1` (stereo unspecified) gave Dicer processing -2.4.
`O=C1N(CN2CCCCCC2)c2ccccc2C12OCCO2` gave Dicer processing 0.34.
`Cc1oc2ccc(NS(=O)(=O)c3cccc4ccccc34)cc2c1C(=O)OC(C)C` gave Dicer processing 0.64.
O=C1C2=C(C(c3ccccc3)=NCCN2)C(c2ccccc2F)N1c1ccccc1 (stereo unspecified) was read as Dicer processing 0.84.
`CCN1C(=O)C2(/C(=C(/O)c3ccc(C)cc3)C(=O)C(=O)N2CCCOC)c2ccccc21` (stereo unspecified) gave Dicer processing 3.3*.
Screening CCOC(=O)CCn1cnc2c1c(=O)n(C)c(=O)n2C returned Dicer processing 5.2.
CSC(=NC(=O)c1c(Cl)cccc1Cl)N1CCSCC1 was read as Dicer processing -0.23.
For O=S(=O)(Nc1n[nH]c2ccccc12)c1ccc(Cl)c(Cl)c1 the results were Dicer processing 0.95.
CCc1n(CC)c2ccccc2[n+]1CC(O)COc1ccccc1OC (stereo unspecified) was read as Dicer processing 0.58.
Screening O=C1OC(/C=C/c2ccccc2)=NC/1=C/c1ccccc1Cl returned Dicer processing 1.5.
For Brc1ccc(C2=Nn3c(CSc4ccccc4)nnc3SC2)cc1 the results were Dicer processing 0.22.
Screening COc1ccc(-c2nnc(SCc3cccc4ccccc34)o2)cc1 returned Dicer processing -0.09.
Screening Cn1nc(C(F)(F)F)c(-c2ccccc2)c1NC(=O)c1ccc(F)cc1 returned Dicer processing -0.74.
For O=[N+]([O-])c1ccc(CSc2c(Cl)cncc2Cl)c(Cl)c1 the results were Dicer processing 1.3.
`Cc1cccc(C)c1N=C(N)N=C(N)N` gave Dicer processing 0.48.
For Cc1ccc(S(=O)(=O)NNC(=S)Nc2ccc(Cl)cc2)cc1 the results were Dicer processing 6.1*.
`COC(=O)c1cnn(-c2c(Cl)cccc2Cl)c1C(OC)OC` gave Dicer processing -1.6.
For S=C(N/N=C/c1cccc2ccccc12)Nc1c(Cl)cccc1Cl the results were Dicer processing 0.63.
`CSc1sc(C(=O)c2ccc(Cl)cc2)c2c1C(=O)CC(C)(C)C2` gave Dicer processing -1.1.
For O=C1CCCc2c1cc(C(=O)O)c(=O)n2-c1ccccc1 the results were Dicer processing 3.7*.
CC(C)NC(=O)O/N=C(\N)CSc1nccn1C was read as Dicer processing 0.1.
`O=C(Nc1ccccc1N1CCOCC1)c1ccnc(N2CCC(O)(c3ccc(Cl)cc3)CC2)c1` gave Dicer processing 0.14.
For CN(C)c1cc(C(F)(F)F)cnc1C#N the results were Dicer processing 0.39.
Screening Oc1c(C(Nc2ccccn2)c2ccccc2Cl)ccc2cccnc12 (stereo unspecified) returned Dicer processing 3.9*.
`Cc1ccc(-c2csc3nnc(SCC(=O)Nc4nsc(-c5ccccc5)n4)n23)cc1` gave Dicer processing 4.6*.
For CNc1cc(=O)n(-c2ccccc2)c(=O)n1-c1ccccc1 the results were Dicer processing 0.32.
`COC(=O)c1ccc(N2C(=O)C3C4C=CC(CC4)C3C2=O)cc1` (stereo unspecified) gave Dicer processing -0.19.
For COC(=O)c1sc(SC)c(C#N)c1-c1ccccc1Cl the results were Dicer processing -3.5.
`CCN(CC)c1ncnc2c1[nH]c1ccccc12` gave Dicer processing 1.9.
Screening COc1ccc(OC)c(C(C)=O)c1OCc1ccccc1 returned Dicer processing -0.15.
Screening COc1ccccc1NC(=O)NC1CCN(c2nccc(C(F)(F)F)n2)CC1 returned Dicer processing -1.3.
Screening CCNC(=S)NNC(=O)CN1c2ccccc2Sc2ccccc21 returned Dicer processing 0.53.
`CCOC(=O)C1C2C=CC3(CN(c4ccccc4Cl)C(=O)C13)O2` (stereo unspecified) gave Dicer processing 0.16.
`Cc1cc2c(c(Sc3ccc(Cl)cc3)n1)C(=O)N(Cc1ccc(Cl)cc1Cl)C2=O` gave Dicer processing -1.3.
Screening COC(=O)c1ccc(C2Oc3c(OC)cccc3C3CC(c4ccccc4O)=NN32)cc1 (stereo unspecified) returned Dicer processing 1.4.
For COCCOC(=O)C1=C(C)NC2=C(C(=O)CC(c3ccccc3)C2)C1c1cccc(OC)c1OC (stereo unspecified) the results were Dicer processing 7.2*.
For O=S(=O)(NCc1cccc(Cl)c1)c1sc(Br)cc1Br the results were Dicer processing 0.62.
For CC1(C(=O)O)C2C=CC3(CN(Cc4ccccc4)C(=O)C31)O2 (stereo unspecified) the results were Dicer processing 2.6.
CCOC(=O)c1cc(NC(=O)c2cc3ccccc3oc2=O)sc1CC was read as Dicer processing -0.75.
CN1CCc2c(sc3c2C(=O)NC(c2ccc(OC(=O)c4cccs4)cc2)N3)C1 (stereo unspecified) was read as Dicer processing -1.1.
For O=C(O)c1ccc(-n2nnnc2SCc2cccc(Br)c2)cc1 the results were Dicer processing 4.9*.
Screening Cn1c(NCc2ccco2)nc2c1c(=O)n(Cc1ccccc1)c(=O)n2C returned Dicer processing 0.09.
For CCN(CCS(=O)(=O)c1ccccc1)S(=O)(=O)c1ccc(C)cc1 the results were Dicer processing 4.5*.
`Cc1[nH]c2ccccc2c1C(=O)CSc1nnc(C2CCCCC2)n1C` gave Dicer processing 1.4.
COCCOC(=O)C1=C(C)NC2=C(C(=O)CC(c3cccs3)C2)C1c1cccs1 (stereo unspecified) was read as Dicer processing 0.82.
For CCOCCOC(=O)C1=C(C)NC2=C(C(=O)CCC2)C1c1cc(Br)c(O)c(OC)c1 (stereo unspecified) the results were Dicer processing 0.03.
Screening CC(=O)c1ccc(N=Nc2c(O)c(C(=O)Nc3ccccc3)cc3ccccc23)cc1 returned Dicer processing -0.37.
For CCCNC(=O)O/N=C(\N)c1c(-c2c(Cl)cccc2Cl)noc1C the results were Dicer processing 4.5*.
Screening CCN1C(=O)SC(CC(=O)O)C1=O (stereo unspecified) returned Dicer processing -0.41.
Screening CCCOC(=O)C1=C(C)Nc2nnnn2C1c1ccccc1OCC (stereo unspecified) returned Dicer processing 3.4*.
COCCCNS(=O)(=O)c1ccc(NS(=O)(=O)c2ccc(C)cc2)cc1 was read as Dicer processing 4.7*.
For Cc1ccc(S(=O)(=O)Nc2ccc(C)cc2NS(=O)(=O)c2ccc(F)cc2)cc1 the results were Dicer processing 4.6*.
COc1ccc(C)cc1NC(c1ccccn1)c1ccc2cccnc2c1O (stereo unspecified) was read as Dicer processing -0.11.
`CC(=O)c1cnn(-c2ccccn2)c1C` gave Dicer processing -0.84.
For CC(Sc1nc2ncnc(N)c2[nH]1)C(=O)O (stereo unspecified) the results were Dicer processing -0.55.
COc1cc2c(cc1OC)C(c1ccc(F)cc1)CC(=O)N2 (stereo unspecified) was read as Dicer processing 0.86.
`Cc1ccc2oc3c(c(=O)c2c1)C(c1cccc(O)c1)N(Cc1ccccc1)C3=O` (stereo unspecified) gave Dicer processing 1.1.
